# Data from PubChem BioAssay (EPA / NIEHS).
# Results filed as inconclusive are left out. Calls of active or inactive are those of the source. Rule for the calls: active = hit-call score of the fitted dose curve at least 0.9, where 1 is the maximum; inconclusive = response in the unintended direction; inactive = score below 0.9.
# Read-out: Cytochrome P450 2B6 (Homo sapiens) (UniProt P20813)
# Assay: CLD_CYP2B6_24hr: CellzDirect (CLD) Gene Expression Assay for xenobiotic metabolism (CYP2B6) at 24 hours (AID 2283686)
# Method: CLD_24hr is a cell-based, multiplexed-readout assay that uses hepatocyte, a human liver primary cell, with measurements taken at 24 hours after chemical dosing in a 96-well plate.CLD_CYP2B6_24hr is one of 16 assay component(s) measured or calculated from the CLD_24hr assay. It is designed to make measurements of mRNA induction, a form of inducible reporter, as detected with chemiluminescence signals by Quantitative Nuclease Protection Assay (qNPA) technology.Data from the assay component CLD_CYP2B6_24hr was analyzed at the endpoint, CLD_CYP2B6_24hr, in the positive analysis fitting direction relative to DMSO as the negative control and baseline of activity. Using a type of inducible reporter, gain-of-signal activity can be used to understand changes in the reporter gene as they relate to the gene CYP2B6. Furthermore, this assay endpoint can be referred to as a primary readout. To generalize the intended target to other relatable targets, this assay endpoint is annotated to the cyp intended target family, where subfamily is xenobiotic metabolism.
# Human hepatocyte cultures were treated daily for two consecutive days with fresh dosing solutions containing appropriate concentrations of the 320 ToxCast chemicals (chemical identities were blinded to CellzDirect and other ToxCast collaborators), vehicle control (0.2% DMSO), and positive control inducers as summarized in Table 1. Due to the large number of treatment groups and chemicals examined, the ToxCast chemicals were divided into two groups (spanning two independent cultures of hepatocytes from separate donor preparations (Hu778: ToxCast plates 1 and 2; Hu776: ToxCast plates 3 and 4). Each preparation of human hepatocyte cultures was treated with respective vehicle control, medium only control, set of six positive controls/reference chemicals for the five hepatic receptor pathways, and a subset of eight of the ToxCast chemicals (indoxacarb, pyrithiobac-sodium, norflurazon, cyhalofop-butyl, methomyl, thiram, acetochlor, and propiconazole). These replicate data, coupled with internal replicates designed within the blinded ToxCast chemical library, provided additional data to evaluate interindividual differences between hepatocyte preparations and their potential impact on chemical profiles.Cell morphology and integrity were evaluated using phase-contrast microscopy as an indicator of hepatocyte cell health (Tyson & Green, 1987). Cultures for each treatment group (i.e., media, vehicle [0.2% DMSO], positive control inducers [multiple concentrations], and the ToxCast chemicals [multiple concentrations]) were observed and cell morphology was assessed relative to vehicle control cultures at each harvest time point (0, 6, 24, or 48 h). […] Images were evaluated at the conclusion of the study to assess changes in cell integrity and account for the effects of chemical exposure on uncharacteristic changes in concentration-dependent gene expression profiles. The results from these determinations of apparent cytotoxicity were annotated (yes/no) alongside the corresponding qNPA data for reference.At the conclusion of each treatment period, hepatocyte cultures (96-well) were washed with 1 volume of HBSS, lysed by addition of 25 ul ArrayPlate lysis buffer (HTG, Tucson, AZ), and 70 ul/well of Denaturation Oil, denatured by incubation at 95C for 10 min, and frozen at approximately -70C until analysis by nuclease protection assay (qNPA) (Roberts et al., 2007). For qNPA analysis, cell lysates were thawed at 50C for approximately 30 min, qNPA probes were added, and samples were incubated at 95C for 10 min to begin the detection process by denaturing the target RNA, dissociating the duplexes and secondary structure hybridization. At the conclusion of the hybridization period, S1 nuclease reagent was added to each sample to digest all nonprotected nucleotides at 50C for 60-90 min. […]
Structure (SMILES),AC50,outcome
Nc1c(Cl)cc([N+](=O)[O-])cc1Cl,33.7 µM (active),
CCc1cccc(C)c1N(C(=O)CCl)C(C)COC (stereo not given),1.61 µM (active),
CCc1cccc(CC)c1N(COC)C(=O)CCl,2.69 µM (active),
S=C1NCCN1,,inactive
CCOP(=O)(OCC)Oc1cc(C)nc(C(C)C)n1,20 µM (active),
CCCSP(=O)(OCC)SCCC,2.84 µM (active),
Cc1cc(C2CC2)nc(Nc2ccccc2)n1,3.97 µM (active),
O=C(O)c1cc(Oc2ccc(C(F)(F)F)cc2Cl)ccc1[N+](=O)[O-],,inactive
CCCCN(CC)c1c([N+](=O)[O-])cc(C(F)(F)F)cc1[N+](=O)[O-],7.3 µM (active),
CNC(=O)ON=C(C)SC,,inactive
CCOC(=O)CC(SP(=O)(OC)OC)C(=O)OCC (stereo not given),20 µM (active),
COc1ccc(C(=CC(=O)N2CCOCC2)c2ccc(Cl)cc2)cc1OC,3.59 µM (active),
FC(F)C(F)(F)OCC(Cn1cncn1)c1ccc(Cl)cc1Cl (stereo not given),0.275 µM (active),
CC(C)=CC1C(C(=O)OCN2C(=O)C3=C(CCCC3)C2=O)C1(C)C (stereo not given),7.4 µM (active),
CC(C)[C@H](C(=O)O[C@H](C#N)c1cccc(Oc2ccccc2)c1)c1ccc(Cl)cc1,,inactive
C#CCC1=C(C)C(OC(=O)C2C(C=C(C)C)C2(C)C)CC1=O (stereo not given),4.23 µM (active),
CCOP(=S)(OCC)Oc1ccc([N+](=O)[O-])cc1,0.828 µM (active),
CCOP(=S)(OCC)SCCSCC,3.91 µM (active),
CCC(CC)Nc1c([N+](=O)[O-])cc(C)c(C)c1[N+](=O)[O-],11.4 µM (active),
CCCOCC(=Nc1ccc(Cl)cc1C(F)(F)F)n1ccnc1,,inactive

Structure (SMILES),AC50,outcome
CON=C(C(=O)OC)c1ccccc1CON=C(C)c1cccc(C(F)(F)F)c1,20 µM (active),
CCCCOC(=O)[C@@H](C)Oc1ccc(Oc2ccc(C#N)cc2F)cc1,,inactive
CCC(=O)Nc1ccc(Cl)c(Cl)c1,3.95 µM (active),
CCC(=NOC/C=C/Cl)C1=C(O)CC(C2CCOCC2)CC1=O (stereo not given),,inactive
COc1cc(OC)nc(Sc2cccc(Cl)c2C(=O)O)n1,,inactive
CC[C@H](C)[C@H]1O[C@]2(C=C[C@@H]1C)C[C@@H]1C[C@@H](C/C=C(\C)[C@@H](O[C@H]3C[C@H](OC)[C@@H](O[C@H]4C[C@H](OC)[C@@H](NC)[C@H](C)O4)[C@H](C)O3)[C@@H](C)/C=C/C=C3\CO[C@@H]4[C@H](O)C(C)=C[C@@H](C(=O)O1)[C@]34O)O2,,inactive
CCOP(=O)(NC(C)C)Oc1ccc(SC)c(C)c1 (stereo not given),6.17 µM (active),
CC1=NNC(=O)N(/N=C/c2cccnc2)C1,,inactive
COP(=O)(NC(C)=O)SC (stereo not given),,inactive
CC(C)N(C(=O)SCC(Cl)=C(Cl)Cl)C(C)C,20 µM (active),
CN(C)[C@@H]1C(=O)C(C(N)=O)=C(O)[C@@]2(O)C(=O)C3=C(O)c4c(O)cccc4[C@@](C)(O)[C@H]3[C@H](O)[C@@H]12,,inactive
CC(COc1ccc(Oc2ccccc2)cc1)Oc1ccccn1 (stereo not given),3.97 µM (active),
CN(C)NC(=O)CCC(=O)O,,inactive
C[Si](Cn1cncn1)(c1ccc(F)cc1)c1ccc(F)cc1,0.179 µM (active),
CC(=NC#N)N(C)Cc1ccc(Cl)nc1,,inactive
COP(=O)(OC)OC(Br)C(Cl)(Cl)Br (stereo not given),,inactive
N#CSCSC#N,,inactive
CCc1cnc(C2=NC(C)(C(C)C)C(=O)N2)c(C(=O)O)c1 (stereo not given),,inactive
CN(C)C(=O)Nc1cccc(C(F)(F)F)c1,4.64 µM (active),
CNc1cnn(-c2cccc(C(F)(F)F)c2)c(=O)c1Cl,6.64 µM (active),
